# DT40 TDP1 CPT: growth inhibition of DT40 Tdp1-/-;hTDP1 cells with camptothecin (screen for TDP1 inhibitors); AID 686979; Potency, µM (highest dose often 46.2 µM), for inactives: at the highest dose activity change, negative = growth inhibition, actives largely listed as inhibitors; chicken DT40 Tdp1-/-;hTDP1 cells + 20 nM CPT, ATP luminescence, 48 h; 12% of 420,000 active; note: nearly all actives have a fitted effect of over 55% in size
#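 Cell growth measured by CellTiter-Glo luminescence after a minimum 48 h, 37 C compound exposure with 20 nM CPT in Tdp1-knockout DT40 cells stably expressing hTDP1, seeded 400/well; qHTS titration format.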
# HT1080NT lethal: kills 2HG-producing HT-1080-NT fibrosarcoma cells; 1.6% of 360,000 active; Potency, µM (titrated, usually from 46.1 µM), for inactives: at the top dose activity, negative = less viability, actives largely listed as cytotoxic; HT-1080-NT fibrosarcoma viability, CellTiter-Glo ATP luminescence, 48 h;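 note: NT is the 2HG producing partner of a matched IDH1 knockdown line; 0% = DMSO-treated cells and -100% = media-only wells without cells; nearly all actives have a fitted effect of over 55% in size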
#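 750 cells/well, RPMI + 5% FBS; 2 h settle, compound pin-transfer, 48 h at 37 degrees C. CellTiter-Glo 10 min RT, luminescence. Normalized to DMSO and media-only wells.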
# HT1080 IDH1KD tx: toxicity to HT-1080 IDH1 knockdown cells (counter line); HT-1080 IDH1 knockdown viability, ATP luminescence, 48 h; Potency, µM (titrated, usually from 46.1 µM), for the others: at the top dose activity, negative = toxicity, hits mostly cytotoxic; 2% of 360,000 active;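 note: 0% = DMSO wells and -100% = cell-free medium wells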
#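 Using the IDH1-knockdown HT-1080 line run in the same batch and compound series as the NT line, viability after 48 h at 37 °C was determined by CellTiter-Glo luminescence and expressed as % activity.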
# TDP1 cell noCPT: qHTS for Inhibitors of human tyrosyl-DNA phosphodiesterase 1 (TDP1): qHTS in cells in absence of CPT; Potency, µM (series often up to 46.2 µM), for the others: top-dose activity change, negative = growth inhibition, hits mostly inhibitors; DT40 Tdp1-/- hTDP1 cells, no CPT, ATP luminescence, 48 h; 15% of 420,000 active; note: nearly all actives have a fitted effect of over 55% in size
#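 Chicken DT40 Tdp1-/- cells complemented with human TDP1, screened without camptothecin (DMSO vehicle only), 400 cells/well. Compounds pin-transferred, cells incubated at 37 °C for at least 48 hr. Growth read as ATP-dependent luminescence (CellTiter-Glo, 30 min at RT).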
# KB-V1 MDR tox: kills drug-selected multidrug resistant KB-V1 cells | KB-V1 MDR cells viability, CellTiter-Glo, 72 h | Potency, µM (top dose mostly 46.1 µM), most hits filed as cytotoxic | 3.4% of 400,000 active; note: nearly all actives have a fitted effect of over 60% in size
#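 qHTS viability screen in drug-selected KB-V1 MDR cells: 72 h compound treatment at 37 degrees C, ATP luminescence end point.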
# KB-3-1 cytotox: KB-3-1 parental cell cytotoxicity. KB-3-1 viability, CellTiter-Glo ATP luminescence, 72 h. Potency, µM (titrated, usually from 46.1 µM), usual class: cytotoxic. 1.4% of 400,000 active; note: nearly all actives have a fitted effect of over 60% in size
#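 Using CellTiter-Glo luminescence, growth of non-resistant KB-3-1 adenocarcinoma cells is assessed 72 h after pin-tool compound addition at 37 °C. Normalized responses across the concentration series yield fitted curves.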
# An asterisk follows results filed as active; i = inactive; ? = inconclusive; / = no result shown. Sampled rows, rich in hits. Any-hit rate of the full collection: about 19%. Calls come from the whole dose curve; as a rule, active = well fitted curve in the direction sought with a large enough effect; inconclusive = small, poorly fitted or top-dose-only effect, or another doubt; inactive = no such curve, though single readings can be large; an effect the other way counts as inactive or inconclusive. Unless noted, % is set by controls: 0 for no effect and ±100 for the full control effect; potency is the fitted concentration of half-maximal effect.
SMILES,DT40 TDP1 CPT,HT1080NT lethal,HT1080 IDH1KD tx,TDP1 cell noCPT,KB-V1 MDR tox,KB-3-1 cytotox
Cn1ncc(SCc2ccccc2)c(Cl)c1=O,9.2µM*,-5%,?,10µM*,?,?
Cc1ccc(S(=O)(=O)N2CC(O)CC2C(=O)O)cc1 (stereo not given),1%,1%,13%,-1%,i,i
Cc1cnc(C(=O)OC(C)C(=O)Nc2ccc(Oc3ccccc3)cc2)cn1 (stereo not given),-13%,-7%,-4%,1%,i,i
Cc1ccc2c(c1)N(CC(=O)N1CCCCC1)C(=O)CO2,-9%,4%,7%,-8%,?,?
CCCC(=O)N1CCCC1(C)C(=O)Nc1ccc(-n2cncn2)cc1 (stereo not given),10%,-2%,15%,28%,i,i
Cc1ccc(/C=N/NC(=O)c2ccc(-c3ccccc3)cc2)o1,-3%,-24%,-15%,?,?,i
O=C(CSCc1ccc(F)cc1)N1CCc2c([nH]c3ccccc23)C1c1ccccc1 (stereo not given),21µM*,/,/,15µM*,/,/
O=S(=O)(c1ccc2ccccc2c1)N1CCN(c2ccc(O)cc2)CC1,6.5µM*,-25%,?,8.2µM*,i,i
COc1ccc(-c2ccc3c(N)c(C(=O)Nc4cccc(C)c4)sc3n2)cc1,16µM*,/,/,?,/,/
Cc1ccc(-n2c3c(c(O)c(-c4ccccc4)c2=O)C(=O)CC(C)(C)C3)cc1,?,1%,6%,-18%,12µM*,i
CCCn1c(SCc2ccc(Cl)cc2)nc2c1c(=O)[nH]c(=O)n2C,?,-26%,?,16µM*,?,?
COc1ccccc1CCCNC(=O)C1CCC(=O)N(CCc2ccc(Cl)cc2)C1 (stereo not given),18µM*,-2%,-12%,23µM*,/,/
CCN(Cc1ccncc1)C(=O)c1ccc2c(c1)S(=O)(=O)c1ccccc1C2=O,-8%,-11%,0%,-14%,i,i
COc1cccc(Nc2nnc(SCC(=O)N(CC(C)C)CC(C)C)s2)c1,?,-7%,-16%,?,i,i
CCOC(=O)c1cccc(NC(=O)c2ccc3c(c2)nnn3CC)c1,?,/,/,?,i,i
COc1ccc(NC(=O)c2cc3ccc4c5ccccc5[nH]c4c3cc2O)cc1,0%,21%,16%,-16%,i,?
Cc1ccc(C(=O)N2CC(C)OC(C)C2)cc1S(=O)(=O)N1CCCCC1 (stereo not given),?,7%,9%,?,?,i
O=C(NCCN1C(=O)S/C(=C\c2ccc(Cl)cc2)C1=O)c1ccc(F)c(S(=O)(=O)N2CCOCC2)c1,6.5µM*,5%,8%,5.8µM*,i,i
COc1ccc(C)cc1-n1c(SCC(=O)Nc2cc(C)on2)nc2ccccc2c1=O,10µM*,-27%,-27%,13µM*,18µM*,?
C=CC[C@H](c1ccc(F)cc1)N(CC(C)C)S(=O)(=O)C=C,?,/,/,11µM*,i,?
CC(C)CCNC(=O)c1ccc2c(c1)N(Cc1ccccc1F)C(=O)c1ccccc1S2(=O)=O,?,/,/,?,i,i
COc1cc2[nH]cc(C(=O)NCc3ccccc3)c(=O)c2cc1OC,?,-15%,-16%,26µM*,i,i
O=C(Sc1ccc(Cl)cc1)c1ccccn1,16µM*,?,23µM*,16µM*,i,i
CC(=O)c1ccc(S(=O)(=O)Nc2ccc(N3CCOCC3)cc2)cc1,-2%,4%,1%,-18%,i,i
Cc1cccc(OCCCn2c(CCNC(=O)C(C)C)nc3ccccc32)c1,?,-7%,-13%,16µM*,?,i
SMILES,DT40 TDP1 CPT,HT1080NT lethal,HT1080 IDH1KD tx,TDP1 cell noCPT,KB-V1 MDR tox,KB-3-1 cytotox
O=C(Nc1ccc(Cl)cc1Cl)[C@@H]1CC=C[C@@H]2CCN(C3CC3)C(=O)[C@@H]21,?,/,/,?,?,i
CCc1cc2c3c(c(=O)oc2cc1OCC(=O)OC)CCCC3,-3%,4%,4%,-4%,i,i
O=C(O)CCCNC(=O)c1cccc(C(=O)NCCCC(=O)O)n1,6%,-6%,-4%,11%,i,i
CCOC(=O)N1CCN(C(=O)C2CCC(CNS(=O)(=O)c3ccc(Cl)cc3)CC2)CC1 (stereo not given),?,17%,10%,?,i,i
Cc1ccc(-n2ncc3c(NCCCN4CCOCC4)ncnc32)cc1C,?,/,/,23µM*,i,i
CC(/C=C/c1ccco1)=N\NC(=O)c1cccc(Cl)c1,?,-22%,?,?,?,i
c1ccc(OCCNc2nc(NCC3CC3)nc3ccsc23)cc1,4.6µM*,21µM*,?,4.6µM*,?,i
Nc1ncnc2c1ncn2[C@@H]1O[C@H](COS(=O)(=O)O)[C@@H](O)[C@H]1O,?,0%,6%,18µM*,?,i
Nc1c(N(CCC2=CCCCC2)C(=O)c2ccco2)c(=O)[nH]c(=O)n1Cc1ccccc1,?,4%,1%,?,i,i
COc1cc(COc2ccc3c(C)c(Cc4ccccc4)c(=O)oc3c2)cc(OC)c1OC,?,4%,-4%,?,i,i
O=C(Cn1cc(F)c(=O)[nH]c1=O)NCCO,-2%,1%,-1%,22%,i,i
CC1CC(C)CN(Cc2nc(N)nc(Nc3ccc4ccccc4c3)n2)C1 (stereo not given),23µM*,?,?,21µM*,?,12µM*
CCCCNc1nc2c(S(=O)(=O)c3ccc(Br)cc3)nnn2c2ccsc12,-12%,/,/,3%,i,i
COc1ccc(C)cc1NC(=O)c1cccc(C(=O)Nc2cc(C)ccc2OC)c1,15µM*,5%,7%,10µM*,i,i
CNc1c(NS(=O)(=O)c2ccc3c(c2)CCCC3)c(=O)oc2ccccc12,-1%,8%,18%,12%,i,i
